HDAC3 inh: HDAC3 deacetylase inhibitors, primary screen, biochemical, fluorescence, cell-free homogeneous; AID 2718, 2010; recombinant HDAC3, fluorogenic peptide/trypsin coupled; 0.15% of 320,000 active; inhibition, % at 8.3 µM; Histone deacetylase 3 (Homo sapiens), O15379; in the data active means inhibition above about 26%, passing the limit was not always enough; inconclusive means no clear call, values can overlap the other calls
GRK2 aptamer HTS: compounds blocking aptamer binding on GRK2 – biochemical, human GRK2, bead flow cytometry, HTS, primary screen. FAM-aptamer displacement from GRK2. inhibition of aptamer binding, % at 10 µM. 0.59% of 330,000 active;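 active means inhibition of aptamer binding above 40%, roughly 3 SD of noise, on plates passing a quality check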;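 further: median bead fluorescence of bound FAM aptamer so fluorescent compounds give negative values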
Rce1 inh: yeast Rce1p protease inhibitors, primary screen, biochemical, fluorescence, cell-free homogeneous | yeast membranes, quenched prenylated peptide cleavage fluorescence | calls only | 0.27% of 290,000 active | AID 2563, 2010;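 active means fall in fluorescence gain of 50% or more versus controls, with final raw signal at or below 3038400; inconclusive means same 50% fall but final raw signal above 3038400; inactive means fall in fluorescence gain under 50%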
ALR H2O2 inh: inhibitors of human ALR sulfhydryl oxidase, primary screen, biochemical, H2O2 detection, HRP-luminol luminescence, single point; FAD-linked sulfhydryl oxidase ALR (Homo sapiens), P55789; purified ALR, DTT oxidation; inhibition, % (no concentration beside the values); 3.8% of 290,000 active; AID 485317, 2010;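 active means mean replicate inhibition above about 79%, with every replicate also reaching it, limit read from the data; inconclusive means only one of the two criteria met; inactive means mean below limit and not every replicate reaching it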
Target sequence (P55789 whole entry, looked up): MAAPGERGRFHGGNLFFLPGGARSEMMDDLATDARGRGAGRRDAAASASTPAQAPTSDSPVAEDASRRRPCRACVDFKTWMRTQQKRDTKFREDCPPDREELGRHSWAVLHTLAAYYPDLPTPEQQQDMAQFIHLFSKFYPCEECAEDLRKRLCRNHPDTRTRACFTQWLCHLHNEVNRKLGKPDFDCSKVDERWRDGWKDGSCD
Efflux pump mplx: inhibitors of Candida efflux pumps in yeast, primary screen, S. cerevisiae, Nile Red, multiplex | S. cerevisiae Candida pump triplex | inhibition, % at 10 µM | 0.44% of 330,000 active;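 active means plate passing quality check with inhibition over a set limit, or well fluorescence over plate mean plus 4 SD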;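 further: Nile Red retained in pooled yeast measured as flow cytometry median fluorescence; higher means more Nile Red kept so more efflux inhibition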
Rtt109 HAT inh: inhibitors of C. albicans Rtt109/Vps75 HAT, primary screen, biochemical, ThioGlo CoA-SH fluorescence, plate reader; purified Rtt109/Vps75, 4 h; AID 540336, 2011; Histone acetyltransferase RTT109 (Candida albicans (strain SC5314 / ATCC MYA-2876)), …; inhibition, % at 34.9 µM; 0.16% of 330,000 active;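 active means inhibition of at least 50% in every replicate; inconclusive means best replicate reaches 50% inhibition but some replicates fall short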
Each line names hits and unclear results; the compound was inactive in the other large screens. Compounds with a hit are over-represented: about 4.5% of the library has one in this group of screens.

COc1ccccc1/C=C/C=N/NC(=O)c1cc(-c2ccco2)[nH]n1	ALR H2O2 inh 98.3
COc1ccccc1N1CCN(C/C=C/c2ccc(N(C)C)cc2)CC1	ALR H2O2 inh 98.6 (no result: Rtt109 HAT inh)
COc1cc([N+](=O)[O-])ccc1-c1ccc(C(=O)Nc2ccc(NC(C)=O)cc2)o1	ALR H2O2 inh 98
CCN(CC)S(=O)(=O)c1ccc(C(=O)Nc2nnc(COC)o2)cc1	none
CN(Cc1ccccc1)c1nnc(N)s1	ALR H2O2 inh inconclusive
COc1ccc(N)cc1NC(=O)CN1CCCC1	ALR H2O2 inh 96.9
O=C1/C(=C/c2ccc(F)cc2)SC(=S)N1CC(=O)N1CCCCC1c1cccnc1 (stereo not drawn)	Rtt109 HAT inh 52.7
CCCCn1c(N)c(N(CCOC)C(=O)CSc2nnc(C)n2-c2ccc(OC)cc2)c(=O)[nH]c1=O	none (no result: HDAC3 inh)
Cc1cccc(NC(=O)CSc2nc(=O)n(CCCN3CCOCC3)c3c2CCCC3)c1	ALR H2O2 inh 97.6
CC1CCc2nc3ccc(S(=O)(=O)N4CCC(C(=O)N5CCCCC5)CC4)cc3c(C(=O)O)c2C1 (stereo not drawn)	none
O=C(O)/C=C\C(=O)Nc1ccccc1C#Cc1ccc(Br)cc1	ALR H2O2 inh 98
CCCCn1c(-c2nn(C)c(C)c2Cl)n[nH]c1=S	none
O=C(CS(=O)(=O)c1ccccc1)N1CCc2ccccc21	none (no result: ALR H2O2 inh)
Cc1cc(C(=O)NNc2ccc(F)cc2)no1	ALR H2O2 inh 98.8
O=C(NCCCN1CCOCC1)c1ccc2nc(Cc3ccccc3F)oc2c1	none
CCc1cc(CNC(=O)CC2C(=O)NCCN2Cc2cccc(OC)c2)on1 (stereo not drawn)	none
COc1cc(N=c2ssnc2Cl)cc(OC)c1OC	HDAC3 inh 35.8 (no result: ALR H2O2 inh)
COc1ccc(N2CCN(C(=O)CCNS(=O)(=O)c3cccs3)CC2)cc1	ALR H2O2 inh 94
Nc1ccc2nc(-c3ccc(Cl)cc3)[nH]c2c1	ALR H2O2 inh 98.9
COc1ccc(-c2nn(-c3ccccc3)cc2C(=O)NC2CCCCC2C)cc1 (stereo not drawn)	none (no result: HDAC3 inh, ALR H2O2 inh)
CC1CCN(CCCNC(=O)c2ccc(CSCc3cccc(Cl)c3)o2)CC1	ALR H2O2 inh 99
COCc1cc(=O)n2[nH]cc(-c3ccsc3)c2n1	ALR H2O2 inh 99
CC(C)(C)C(=O)NC(=S)NNC(=O)c1sc2ccccc2c1Cl	GRK2 aptamer HTS 49
Cc1ccc(C(=O)NCCCNC(=O)COc2ccc(C)c(C)c2)cn1	Rtt109 HAT inh 55.2
CCCCCn1c(=O)c(-c2nc3ccccc3[nH]2)c(O)c2ccccc21	Rce1 inh active
O=C(Oc1ccc(/C=N/NC(=O)c2ccccc2O)cc1)c1ccccc1	none
COCCNC(=O)CSc1c2c(nc3ccc(Cl)cc13)CCCC2	ALR H2O2 inh 98
Cc1ccc(CNC(=O)CN2C(=O)CSc3ccc(S(=O)(=O)N4CCC(C)CC4)cc32)cc1	none
COc1ccc(Nc2c3c(nc4ccccc24)CCC3)cc1	ALR H2O2 inh 99.4
Cc1cc(F)ccc1S(=O)(=O)NCC1CC2CCC1C2 (stereo not drawn)	none (no result: ALR H2O2 inh)
COc1ccc(CN(C)C(=O)Cn2ccc(NC(=O)OCc3ccccc3)nc2=O)cc1OC	none (no result: Rce1 inh)
O=C(Cc1ccccc1)NCCSCc1ccco1	none
COc1cccc2cc(C(=O)C3=C(O)C(=O)N(c4cc(C)on4)C3c3cccs3)oc12 (stereo not drawn)	ALR H2O2 inh 97.7
COc1ccccc1Nc1nnc(SCc2cc(=O)n3cc(C)ccc3n2)s1	none (no result: Rce1 inh, Rtt109 HAT inh)
Cc1nc2ccccn2c1C(=O)N/N=C/c1ccc2c(c1)OCO2	none
COc1nccnc1NS(=O)(=O)c1ccc(NC(=O)c2cccc(C)c2)cc1	none
COc1ccc(S(=O)(=O)N2CCOCC2)cc1NC(=O)c1cc2c(s1)CCCC2	none
Nn1c(SCC(=O)Nc2ccc(OC(F)F)cc2)nnc(Cc2ccccc2)c1=O	ALR H2O2 inh 98
